Reference: PubChem BioAssay (NCI)
About 83,000 compounds went through this panel and 20% of them were active in at least one assay; those are over-represented in the sample as a whole.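 Testing used 96-well plates and a 48-hour single-concentration exposure. Example: -40 means 40% of the starting cells died.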 Values without a mark were called inactive. Active and inactive are the calls of the source. Rule for the calls: active = growth percent below 10; inactive = the rest.

Each compound was assayed on HL-60(TB) leukemia (assay: NCI-60 one-dose screen, 48 h (100 = growth as untreated, 0 = no growth, -100 = all killed)). Details: 10 µM unless noted.

| SMILES | growth |
| --- | --- |
| Cc1cccc(NC(=O)N/C(N)=N/c2nc3ccccc3s2)c1 | 5.69% (active) |
| O=C1Nc2c(ccc(Cl)c2Cl)/C1=C/c1cc(Br)c(O)c(Br)c1 | 33% |
| CCCCCCCCc1ccc(CCC(N)(CO)CO)cc1 | -14.1% (active) |
| c1ccc(-c2c(-c3ccccc3)[n+](Cc3ccc4ccccc4c3)cn2Cc2ccc3ccccc3c2)cc1 | -67.1% (active) |
| O=C(CCCCCNC(=O)c1cc(=O)c(O)co1)Nc1ccccc1 | 106% |
| COc1cccc(OCC(O)CN2CCN(c3ccccc3)CC2)c1 (stereo not given) | 78.7% |
| C#CCN=C[C@]12CC[C@@H](C(=C)C)[C@@H]1[C@H]1CC[C@@H]3[C@@]4(C)CCC(=O)C(C)(C)[C@@H]4CC[C@@]3(C)[C@]1(C)CC2 | -14.3% (active) |
| CCOC(=O)c1c(C)nn(CC(O)c2ccccc2)c1NC(=O)Nc1cccc(F)c1 (stereo not given) | 107% |
| O=C(Nc1ccc(Cl)cc1)N1CCN(c2ccc3nncn3n2)CC1 | -65.2% (active) |
| COc1cc(/C=C/C(=O)Nc2ccc3c(c2)/C(=C\c2cccn2C)C(=O)N3)cc(OC)c1OC | 40.6% |
| CCOC(=O)C1C(C(=O)OCC)C2C(=O)C3C(C(=O)OCC)C(C(=O)OCC)C3C(=O)C12 (stereo not given) | 96.7% |
| CCOC(=O)/C(C#N)=C(\C)CCc1ccccc1 | 239% |
| CCCCN1C(=O)CC(SC2CC(=O)N(CCCC)C2=O)C1=O (stereo not given) | 132% |
| CCc1cccc(C)c1NC(=O)c1sc2nc3c(cc2c1N)CCCCC3 | -10.5% (active) |
| O=C1C(Nc2ccccn2)=C(I)C(=O)c2ncccc21 | -55.5% (active) |
